High-throughput results from PubChem.
The list is not random: actives were taken first. Their share in the collection is about 2.8%.
Pol kappa inh: blocks human DNA polymerase kappa activity | Q9UBT6 | purified Pol kappa, fluorescent DNA synthesis assay, 10 min | Potency, µM (titrated, usually from 107 µM), without a hit: at the highest dose activity, negative = inhibition, usual class: inhibitors | actives 0.53% (n = 400,000); also: potency is read from the fitted curve at half-maximal effect; % is scaled to controls: 0 for no effect and ±100 for the full control effect
Target sequence (Q9UBT6 whole entry, looked up): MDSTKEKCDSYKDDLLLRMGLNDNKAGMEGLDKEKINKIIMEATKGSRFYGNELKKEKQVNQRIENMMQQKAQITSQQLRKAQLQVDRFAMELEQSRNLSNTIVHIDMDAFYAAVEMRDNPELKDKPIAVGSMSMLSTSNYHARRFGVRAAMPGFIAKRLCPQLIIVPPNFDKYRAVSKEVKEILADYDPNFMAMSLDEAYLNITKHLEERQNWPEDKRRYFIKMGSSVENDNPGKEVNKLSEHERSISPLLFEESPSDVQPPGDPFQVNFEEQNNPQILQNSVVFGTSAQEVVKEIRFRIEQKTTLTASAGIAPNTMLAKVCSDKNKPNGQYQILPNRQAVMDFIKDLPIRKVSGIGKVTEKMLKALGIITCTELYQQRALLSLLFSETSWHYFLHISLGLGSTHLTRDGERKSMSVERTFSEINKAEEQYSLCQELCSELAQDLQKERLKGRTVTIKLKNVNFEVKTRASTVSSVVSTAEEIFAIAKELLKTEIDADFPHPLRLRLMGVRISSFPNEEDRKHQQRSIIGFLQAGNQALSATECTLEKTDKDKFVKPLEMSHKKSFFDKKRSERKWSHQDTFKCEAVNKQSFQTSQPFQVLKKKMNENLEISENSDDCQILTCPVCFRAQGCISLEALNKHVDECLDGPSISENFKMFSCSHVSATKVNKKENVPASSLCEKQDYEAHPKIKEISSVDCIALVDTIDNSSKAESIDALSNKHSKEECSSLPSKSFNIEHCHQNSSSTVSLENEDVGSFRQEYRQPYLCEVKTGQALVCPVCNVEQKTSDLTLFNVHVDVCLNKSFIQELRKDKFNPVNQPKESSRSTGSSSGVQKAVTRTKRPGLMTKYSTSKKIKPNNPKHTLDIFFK
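Pol kappa 10 nM + cpd, 15 min RT; start w/ substrate 50 nM final; fluorescence kinetic read, 0 and 10 min. Neg ctrl: buffer, no enzyme.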
FEN1 inh: blocks human flap endonuclease 1; P39748; AID 588795; Potency, µM (highest dose often 114 µM), without a hit: top-dose activity change, negative = inhibition, hits mostly inhibitors; actives 0.35% (n = 390,000); Recombinant FEN1 flap cleavage, fluorescence, 15 min; also: potency is read from the fitted curve at half-maximal effect; % is scaled to controls: 0 for no effect and ±100 for the full control effect; nearly all actives have a fitted effect of over 65% in size
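Recombinant FEN1 (10 nM) was preincubated with pin-transferred compounds for 15 min at room temperature, then flap DNA substrate (50 nM final) was added. Plates were read at 0 and 15 min, and normalized concentration–response data were fitted to a four-parameter Hill equation.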
POLH inh: blocks human DNA polymerase eta activity; Q9Y253; recombinant Pol eta, fluorescent DNA replication assay; Potency, µM (highest dose often 114 µM), inactives show at the top dose activity change, negative = inhibition, actives largely listed as inhibitors; actives 1.2% (n = 390,000); also: potency is read from the fitted curve at half-maximal effect; % is scaled to controls: 0 for no effect and ±100 for the full control effect
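Fluorescent replication assay: 50 nM final substrate added after a 15 min room-temperature compound preincubation with 10 nM enzyme. Signal taken at 0 min and again at 10 min.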
PI5P4K alpha inh: PI5P4K alpha (human) kinase inhibition; P48426; PI5P4Kalpha enzyme, ADP-Glo luminescence, 60 min; hits give low values; max response, %; actives 1.2% (n = 330,000); AID 652105; active = max response of -50% or lower; inconclusive = between -30% and -50%; inactive = -30% or higher; also: value at the top dose of about 77 µM; % is scaled to controls: 0 for no effect and ±100 for the full control effect
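Compounds were pin-transferred onto PI5P4Kalpha and substrate in HEPES pH 7.4 buffer with EGTA, CHAPS and 5% DMSO. ATP (5 microM final) started the reaction, which ran 60 minutes at room temperature before ADP-Glo detection.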
POLI inh: blocks human DNA polymerase iota activity | Q9UNA4 | Potency, µM (series often up to 115 µM), for inactives: top-dose activity, negative = inhibition, actives largely listed as inhibitors | actives 1% (n = 390,000) | Pol iota fluorescent replication assay, 10 min | AID 588590; also: potency is read from the fitted curve at half-maximal effect
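Fluorescent replication assay read twice, at 0 min and 10 min after adding 50 nM (final) substrate. Enzyme (10 nM) and compounds were first incubated 15 min at room temperature; enzyme-free buffer wells were negative controls.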
Pol beta inh: DNA polymerase beta (human) inhibition; P06746; Pol beta primer extension/strand displacement, fluorescence kinetic; Potency, µM (top dose mostly 114 µM), for the others: at the highest dose activity change, negative = inhibition, actives largely listed as inhibitors; actives 1.3% (n = 340,000); also: potency is read from the fitted curve at half-maximal effect; % is scaled to controls: 0 for no effect and ±100 for the full control effect
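Pol beta (10 nM) and compounds were preincubated 15 min at room temperature, then 50 nM substrate (final) started primer extension/strand displacement. Reads were taken at 0 and 10 min; concentration-response data were fitted to a four-parameter Hill equation.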
* marks the source's active call; other numbers are inactive results; ? = inconclusive; / = no result shown; [ ] = another dose, or the depositor's remark. Unless noted, calls follow the shape of the dose curve; as a rule, active = well fitted curve in the direction sought with a large enough effect; inconclusive = small, poorly fitted or top-dose-only effect, or another doubt; inactive = no such curve, though single readings can be large; an effect the other way counts as inactive or inconclusive.

SMILES	Pol kappa inh	FEN1 inh	POLH inh	PI5P4K alpha inh	POLI inh	Pol beta inh
Cc1cc(/C=C2/C(=O)NC(=O)N(c3ccccc3)C2=O)c(C)n1-c1ccc(F)cc1	-17.7%	0.6%	?	-6.8	?	/
COC(=O)C1=C(c2ccc3ccccc3c2)C[C@@H]2CC[C@H]1N2C(=O)NCC1CC1	0.2%	-11.0%	-5.3%	-6.8	22.2%	/
CCCCNC(=O)c1c(N)n(CCCOC)c2nc3ccccc3nc12	-18.1%	?	-6.7%	/	2.51µM*	17.9%
O=C1NC(=O)C(=Cc2ccc(-c3ccc(S(=O)(=O)N4CCOCC4)cc3)o2)C(=O)N1	0.4%	-26.7%	-13.7%	?	25.1µM*	19.7%
CCOC(=O)C1CCN(/C=C2/C(=O)NC(=O)N(Cc3ccco3)C2=O)CC1	35.5µM*	-34.8%	7.08µM*	-72.5*	17.8µM*	22.4µM*
CCOC(=O)N1CCCN(/[N+]([O-])=N/Oc2ccc([N+](=O)[O-])cc2[N+](=O)[O-])CC1	0.0%	-5.2%	/	/	?	/
CCN(C[C@H]1N[C@@](CC)(C(=O)OC)[C@H]2C(=O)N(Cc3ccccc3)C(=O)[C@@H]12)C(=O)Nc1ccc(Cl)cc1	10.4%	-3.8%	-16.7%	-3.2	38.1%	/
Cc1ccc2nc(N3CCN(C)CC3)[nH]c2c1	-19.2%	-1.1%	-0.7%	3.9	-9.8%	-0.8%
O=C(CN1CCOCC1)Nc1ccc(Br)cc1C(=O)c1ccccc1	-15.5%	-8.7%	1.2%	/	3.9%	1.3%
O=c1[nH]c2ccccc2n1C1CCN(CCCC(c2ccc(F)cc2)c2ccc(F)cc2)CC1	?	-24.3%	-20.9%	-50.7*	?	-3.7%
NC(=O)CF	19.0%[60.1 µM]	/	/	/	/	/
Cn1c(=O)oc2cc(S(=O)(=O)Nc3cccc([N+](=O)[O-])c3)ccc21	-11.1%	-2.9%	10.4%	12.2	99.9%	-26.5%
CC1CCCC(C)N1C(=O)CSc1nc2c(c(=O)n(C)c(=O)n2C)n1C (centres undefined)	12.5%	9.2%	-13.0%	1.6	47.6%	1.0%
O=C(N/N=C/c1c(O)n(Cc2ccccc2)c(=O)[nH]c1=O)c1ccncc1	-25.1%	-4.3%	-13.7%	-55.7*	-25.5%[58.9 µM]	2.6%
C[C@]12CC[C@@H]3c4ccc(O)c(O)c4CC[C@H]3[C@@H]1CC[C@@H]2O	-3.7%	?	-9.7%	-74.0*	?	0.7%
CN(C)c1ccc(C=C2C(=O)NC(=S)NC2=O)cc1	-24.8%	?	-17.5%	-71.7*	50.0%	/
COc1ccc(/C=C2/C(=O)NC(=O)N(Cc3ccco3)C2=O)cc1	/	/	/	/	/	10µM*
CCc1ccccc1Nc1nn2c(=O)c3ccc(C(=O)Nc4cc(C)cc(C)c4)cc3nc2s1	1.2%	16.7%	?	/	11.2%	1.8%
CN(C)c1ccc(C=C2C(=O)NC(=O)NC2=O)cc1	3.9%	-20.4%	-2.6%	?	?	/
COc1ccc(S(=O)(=O)Nc2cc([N+](=O)[O-])ccc2OC)cc1	-12.4%	2.0%	-23.2%	1.2	159.4%	?
N#CC1=C(N)Oc2n[nH]c(-c3cccs3)c2C1c1ccco1 (centres undefined)	-15.9%	-5.1%	?	-26.4	12.6µM*	-1.9%
C[C@]12CC[C@@H]3c4cc(O)c(O)cc4CC[C@H]3[C@@H]1CC[C@@H]2O	-12.6%	?	5.1%	-61.7*	-21.9%	?
CCOP(=S)(OCC)SCSc1ccc(Cl)cc1	15µM*	/	/	/	/	/
